Bioassay records: PubChem, National Center for Advancing Translational Sciences (NCATS)
Menin-MLL TR inh – qHTS Assay for Inhibitors Targeting the Menin-MLL Interaction in MLL Related Leukemias: Competition With Texas Red Labeled MLL-derived Mutant Peptide | Menin + Texas Red MLL mutant peptide, fluorescence polarization | 270,000 compounds, 0.23% hits | Potency, µM (doses to about 61.6 µM), hits mostly inhibitors | O00255 | AID 1768, 2009; active = well fitted inhibition curve with a large enough effect in the polarisation, with a control signal flat, not every such curve was filed as active; inconclusive = small, poorly fitted or top-dose-only effect, or effect the other way, or a change in a side signal; inactive = no such curve, though single readings can be large or run the other way; the % refers to the polarisation
PINK1 modulator – A Quantitative High throughput Screen to Identify Chemical Modulators of PINK1 Expression; PINK1 immunofluorescence, high-content cytometry, 24 h; Potency, µM (titrated, usually from 76.6 µM), actives largely listed as activators; 410,000 compounds, 0.2% hits; AID 624263, 2012; active = well fitted activation curve with a large enough effect; inconclusive = small, poorly fitted or top-dose-only effect; cell line not stated here; note: nearly all actives have a fitted effect of over 65% in size
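Stable cell line treated 24 h with compounds at 5 concentrations (CCCP controls), then fixed and immunostained for PINK1 plus nuclear and cell stains; PINK1 immunofluorescence quantified by laser-scanning microplate cytometry.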
Menin MLL FP FL – qHTS Assay for Inhibitors Targeting the Menin-MLL Interaction in MLL Related Leukemias: Competition With Fluorescein Labeled MLL-derived Peptide. FP activity change, % at 61.4 µM. Fluorescence polarization, fluorescein-MLL peptide displacement from menin. 290,000 tested, under 10 active. AID 1766, 2009; active = well fitted curve in the direction sought with a large enough effect in the polarisation, not every such curve was filed as active; inconclusive = small, poorly fitted or top-dose-only effect, or effect the other way, or a change in a side signal; inactive = no such curve, though single readings can be large or run the other way; the % refers to the polarisation
Epigenetic derep – Quantitative High-Throughput Screen for Regulators of Epigenetic Control. murine LDR cells, GFP reporter derepression, 30 h. Potency, µM (doses to about 53.9 µM), most hits filed as activators. 280,000 compounds, 0.2% hits; note: nearly all actives have a fitted effect of over 60% in size
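GFP-positive cell count by laser-scanning cytometry (objects 20–120 um) after 30 h, 37 C compound exposure of murine LDR cells; reporter is CMV-GFP integrated at a silenced locus, inducible by HDAC or DNMT inhibitors.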
ClpP mod – qHTS Assay for Activators of ClpP | 340,000 compounds, 1.9% hits | ATP-dependent Clp protease proteolytic subunit (Bacillus subtilis (strain 168)), P80244 | AID 651965, 2013 | purified B. subtilis ClpP, FRET peptide cleavage, 20 min | Potency, µM (top dose mostly 57.5 µM); active = well fitted falling curve with a large enough effect; inconclusive = small, poorly fitted or top-dose-only effect; inactive = no such curve, though single readings can be large or run the other way; note: the source files actives as falling curves though it sought activators and does not explain the sign; nearly all actives have a fitted effect of over 65% in size
Target sequence (P80244 whole entry, looked up): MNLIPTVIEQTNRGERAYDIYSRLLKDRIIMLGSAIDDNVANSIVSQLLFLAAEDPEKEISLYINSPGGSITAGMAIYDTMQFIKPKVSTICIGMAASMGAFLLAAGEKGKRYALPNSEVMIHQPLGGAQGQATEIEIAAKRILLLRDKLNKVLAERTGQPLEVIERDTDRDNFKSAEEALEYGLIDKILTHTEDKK
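ClpP 10 microg/mL final, pH 8 Tris/KCl buffer with BSA, glycerol, Tween-20; compound pinned in; FRET-FV substrate; RT 20 min; Ex320/Em430; ΔFRET vs ADEP 5.8 microM, DMSO, no enzyme.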
MLL CXXC-DNA inh – qHTS Fluorescence Polarization Assay for Inhibitors of MLL CXXC domain - DNA interaction; MLL-CXXC / FITC-HOXA9 DNA fluorescence polarization; Potency, µM (titrated, usually from 115 µM), hits mostly inhibitors; 290,000 compounds, 0.037% hits; active = well fitted inhibition curve with a large enough effect in the polarisation, with a control signal flat, not every such curve was filed as active; inconclusive = small, poorly fitted or top-dose-only effect, or effect the other way, or a change in a side signal; inactive = no such curve, though single readings can be large or run the other way; the % refers to the polarisation
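Purified MLL-CXXC (added from a 7 uM solution) was preincubated 5 min at ambient with pinned compounds in 50 mM Tris-HCl pH 7.5, 50 mM NaCl, 1 mM DTT, 0.05% BSA. Fluorescein-labeled HOX-A9 DNA (50 nM solution) followed, 30 min, then polarization read.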
ClpP inh valid – qHTS Assay for Activators of ClpP: Hit Validation of Inhibitors; shares compounds with ClpP mod; Potency, µM (highest dose often 57.5 µM), usual class: inhibitors; 470 compounds, 40% hits; purified B. subtilis ClpP, FRET-FV substrate cleavage, 20 min; note: nearly all actives have a fitted effect of over 70% in size
Large screens that a line does not name were inactive (follow-up assays come after a bar, where shown). Shown are actives, neighbours in structure and some others; about 1.9% of the full set was active somewhere. Unless noted, calls come from the whole dose curve; as a rule, active = well fitted curve in the direction sought with a large enough effect; inconclusive = small, poorly fitted or top-dose-only effect, or another doubt; inactive = no such curve, though single readings can be large; an effect the other way counts as inactive or inconclusive.

C[C@@H]1CN(Cc2ccc3c(c2)CN(Cc2cccc4c2OCO4)CCO3)C[C@H](C)O1	none (no result: Menin-MLL TR inh, Menin MLL FP FL, Epigenetic derep, ClpP mod, MLL CXXC-DNA inh)
CCCCNC(=O)c1c[nH]c2ccc(S(=O)(=O)N3CCOCC3)cc2c1=O	none (no result: ClpP mod)
Cc1ccc(/C=C/c2nc3ccccc3n2S(=O)(=O)c2cccc(Cl)c2)cc1	ClpP mod 10µM (no result: Menin-MLL TR inh, Menin MLL FP FL, MLL CXXC-DNA inh) | ClpP inh valid inconclusive
CN(Cc1ccco1)C(=O)c1cc(NC(=O)C2CCC2)c2c(c1)nc(-c1ccncc1)n2C	none (no result: Menin-MLL TR inh, Menin MLL FP FL, Epigenetic derep, ClpP mod, MLL CXXC-DNA inh)
Cc1ccc(C2=NN(C(=O)c3cccs3)C(c3ccccc3O)C2)cc1 (stereo unspecified)	Menin-MLL TR inh inconclusive, Epigenetic derep inconclusive (no result: ClpP mod)
COc1ccccc1C1CN(CCNC(=O)c2ccc3c(c2)OCCO3)Cc2ccccc2O1 (stereo unspecified)	none (no result: Menin-MLL TR inh, Menin MLL FP FL, Epigenetic derep, ClpP mod, MLL CXXC-DNA inh)
O=C(Cc1ccc2c(c1)OCO2)N1CCOc2ccc(CN3CCOCC3)cc2C1	none (no result: Menin-MLL TR inh, Menin MLL FP FL, Epigenetic derep, ClpP mod, MLL CXXC-DNA inh)
O=C(c1ccc(F)cc1)c1cc2ccc(O)cc2oc1=O	Menin MLL FP FL inconclusive (no result: Epigenetic derep, ClpP mod)
Cc1ccc(C(C)C)c(OCc2nn(CC(=O)c3ccc(Cl)cc3)c3[n+]2CCCCC3)c1	Epigenetic derep inconclusive (no result: ClpP mod)
O=C(NCc1cccc(F)c1)c1ccc(NC(=O)c2nsc3ccccc23)cc1	none (no result: Menin-MLL TR inh, Menin MLL FP FL, MLL CXXC-DNA inh) | ClpP inh valid inconclusive
COc1ccc(Nc2cc(C(=O)NC3CCCC3)c3ccccc3n2)cc1	none (no result: Menin-MLL TR inh, Menin MLL FP FL, MLL CXXC-DNA inh) | ClpP inh valid inactive
Nc1ccc(-c2cc3ccccc3[nH]2)cc1	none (no result: Menin-MLL TR inh, Menin MLL FP FL, Epigenetic derep, MLL CXXC-DNA inh)
COc1cccc2nccc(/C=C/c3ccc(N(C)C)cc3)c12	none (no result: Menin-MLL TR inh, Menin MLL FP FL, Epigenetic derep, MLL CXXC-DNA inh)
O=C(Nc1ccc(Br)cc1F)c1ncoc1-c1ccco1	none (no result: Menin-MLL TR inh, Menin MLL FP FL, MLL CXXC-DNA inh)
O=C(CCCCCn1c(=O)[nH]c2ccccc2c1=O)NCc1ccccc1	none (no result: Menin-MLL TR inh, Menin MLL FP FL, MLL CXXC-DNA inh)
CCCCCc1cc(=O)oc2c(C(CCN3CCCC3)c3ccc(N(C)C)cc3)c(OC)cc(OC)c12 (stereo unspecified)	none (no result: Menin-MLL TR inh) | ClpP inh valid inactive
CCCc1cc(=O)n2c(nc3ccccc32)[nH]1	ClpP mod 7.1µM | ClpP inh valid 14µM
Cc1cc(S(=O)(=O)N2CCCOC2CNC(=O)C(=O)NCCc2ccco2)ccc1F (stereo unspecified)	none (no result: Menin-MLL TR inh, Menin MLL FP FL, Epigenetic derep)
Clc1ccc(CSc2nccn2Cc2ccccc2)cc1	none
Cc1ccc(-c2nc3cc(C(C)C)ccc3o2)cc1NC(=O)c1cc2ccccc2o1	ClpP mod inconclusive (no result: Menin-MLL TR inh, Menin MLL FP FL, MLL CXXC-DNA inh) | ClpP inh valid 31µM
Cc1oc(-c2ccccc2NC(=O)c2ccccc2)nc1CNC(=O)C1CC(=O)OC12CCCCC2 (stereo unspecified)	none (no result: Menin-MLL TR inh, Menin MLL FP FL, Epigenetic derep, ClpP mod, MLL CXXC-DNA inh)
CCCN(CC(=O)Nc1ccccc1C)C(=O)c1ccc(-c2ccc(C(C)=O)cc2)o1	ClpP mod 8.9µM (no result: Menin-MLL TR inh, Menin MLL FP FL, Epigenetic derep, MLL CXXC-DNA inh) | ClpP inh valid 19µM
COc1ccc(-c2nnc(-c3ccc(OCC(C)C)cc3)o2)cc1	ClpP mod 7.9µM | ClpP inh valid 19µM
O=C(CNC(=O)c1cccc(F)c1)NC1CC1	ClpP mod 3.5µM (no result: Menin-MLL TR inh, Menin MLL FP FL, Epigenetic derep, MLL CXXC-DNA inh) | ClpP inh valid inactive
Cc1cccc(NC(=S)N/N=C/c2ccc([N+](=O)[O-])s2)c1	Menin-MLL TR inh inconclusive
CCOCc1ccccc1Nc1ncnc2onc(-c3ccc(Cl)cc3)c12	none (no result: Menin-MLL TR inh, Menin MLL FP FL, MLL CXXC-DNA inh)
Cc1nn(C)c(C(=O)N/N=C/c2ccncc2)c1Cl	none (no result: Menin-MLL TR inh, Menin MLL FP FL, Epigenetic derep)
O=C(Nc1ccc(-c2cn3ccccc3n2)cc1)c1ccc(Cl)cc1	Menin-MLL TR inh inconclusive | ClpP inh valid inactive
COc1ccc(-c2ccnc(-c3ccc(OCCCF)cc3)n2)cc1	Menin-MLL TR inh inconclusive, ClpP mod 7.9µM | ClpP inh valid inactive
